The results in this text go back to PubChem BioAssay (NCI).

Each structure is given as a SMILES string. Compounds without any hit were thinned out: in the full panel of roughly 83,000, 20% have a hit.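 For each line, cells grew in 96-well plates with the test compound present at a single concentration for 48 hours.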 Active and inactive are the calls of the source. The calls were made as follows: active = growth percent below 10; inactive = the rest.

This assay relates to RXF 393 renal. Description: NCI-60 one-dose screen, 48 h (100 = growth as untreated, 0 = no growth, -100 = all killed). The following applies: 10 µM unless noted.
Regarding `C/C=C(\C)C(C(=O)NC1CCCCC1)N(C(=O)C1CCc2cc(F)ccc2O1)c1ccc(Cl)cc1` (centres undefined), the growth was 109% (inactive).
For the molecule `N=C(N)c1ccc(-c2cc(Cl)cc(Cl)c2)cn1`, the growth is 41.5% (inactive).
To `COc1ccc(-c2cc(-c3ccccc3)nc(SCCCC(=O)NO)n2)cc1OC` belongs -21.1% (active).
To `CCC(C)/C(=C\C#N)NCCCN/C(=C/C#N)C(C)CC` (centres undefined) belongs 115% (inactive); to `CC1=C(C#N)C(=O)NC(C)C1` (centres undefined), 107% (inactive); to `COc1cccc(/C=C2\Oc3cc(OCCCN4CCCC4)ccc3C2=O)c1OC`, 93.1% (inactive).
To `COc1cc(C2C3=C(COC3=O)Nc3cc4c(cc32)CCC4)cc2c1OCO2` (centres undefined) belongs 30.4% (inactive).
On to `CCN(CC)c1ccc(/C=C2\Oc3ccc(O)c(I)c3C2=O)cc1`, for which the growth is 63% (inactive).
To `C=C(C)[C@@H]1CC[C@]2(C(=O)O)CC[C@]3(C)[C@H](CC[C@@H]4[C@@]5(C)C[C@@H](CC#Cc6ccc(C(F)(F)F)cc6)[C@H](O)C(C)(C)[C@@H]5CC[C@]43C)[C@@H]12` belongs -34.4% (active); to `COc1ccc2c(c1)[nH]c(=O)c1c3cccc(F)c3cn21`, -26.9% (active).
As for `CCOC(=O)C1=C(C)NC(C)=C(C(=O)OCC)C1(C)C`, the growth is 98.1% (inactive).
As for `COc1cccc(/C=C/C(=O)Nc2cc(OC)c3c(c2)OCO3)c1`, the figure is 103% (inactive); as for `COc1cccc(-c2nc3sccn3c2-c2ccnc(NCCCNS(=O)(=O)c3ccc(F)cc3)c2)c1`, 63.2% (inactive); as for `COc1ccc(S(=O)(=O)Nc2cc(/C=C\c3cc(OC)c(OC)c(OC)c3)cc(OC)c2OC)cc1`, 40.9% (inactive).
